Experimental data as given in PubChem BioAssay AID1851 (National Center for Advancing Translational Sciences (NCATS), 2009).
In all, about 16,000 compounds went through this assay and about 4,000 (25%) were called active. Not shown: some 26% with an inconclusive outcome. Calls follow the shape of the dose curve; as a rule, active = well fitted curve in the direction sought with a large enough effect; inconclusive = small, poorly fitted or top-dose-only effect, or effect the other way; inactive = no such curve, though single readings can be large or run the other way. These entries were drawn from the full list.

target: Cytochrome P450 2C9 (Homo sapiens) (UniProt P11712); experiment: Cytochrome panel assay with activity outcomes; conditions: recombinant CYP, pro-luciferin dealkylation, luminescence, p450-cyp2c9; series mostly up to 57.1 µM
% is scaled to controls: 0 for no effect and ±100 for the full control effect.

Chain of Cytochrome P450 2C9 (Homo sapiens) (P11712 whole entry, looked up): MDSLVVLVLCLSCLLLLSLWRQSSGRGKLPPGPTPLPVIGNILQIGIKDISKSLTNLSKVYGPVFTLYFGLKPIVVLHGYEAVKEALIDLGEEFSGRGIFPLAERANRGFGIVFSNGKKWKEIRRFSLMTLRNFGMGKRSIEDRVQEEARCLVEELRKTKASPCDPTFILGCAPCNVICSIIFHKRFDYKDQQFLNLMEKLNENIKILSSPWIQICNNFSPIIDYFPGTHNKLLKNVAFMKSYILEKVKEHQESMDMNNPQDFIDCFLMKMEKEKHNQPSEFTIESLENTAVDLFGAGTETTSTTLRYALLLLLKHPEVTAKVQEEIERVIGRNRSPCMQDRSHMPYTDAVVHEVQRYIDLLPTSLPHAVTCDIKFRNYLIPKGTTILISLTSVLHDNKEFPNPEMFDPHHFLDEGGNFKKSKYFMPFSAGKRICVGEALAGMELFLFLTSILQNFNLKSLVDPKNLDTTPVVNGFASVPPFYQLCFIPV

activity, negative = inhibition, inactive:
CO/N=C(/C)CCC(=O)OC[C@@H]1O[C@H](C#Cc2ccccc2)C=C[C@@H]1Oc1ccc(C)cc1 -2.9% [at 11.4 µM]
CCCCN(c1ccccc1)c1ncnc2c1cnn2C 1.33% [at 11.4 µM]
CCO[P@]1(=O)OC[C@@H]2O[C@H](n3cnc4c(N)ncnc43)[C@H](O)[C@@H]2O1 -1.07% [at 11.4 µM]
C#CCCCO/N=C1/C[C@@H](O)[C@@H](O)[C@@H]2[C@@H]3C(=O)N(C4CCCCC4)C(=O)[C@H]3CC[C@H]12 6.11% [at 11.4 µM]
O=c1ccc(-c2ccccc2)n[nH]1 6.17% [at 11.4 µM]
O=C1C=C(N2CCN(c3ccccn3)CC2)C(=O)c2c(O)ccc(O)c21 -10.2% [at 11.4 µM]
CC(=O)OC[C@@H]1O[C@@H](O/N=C2/C[C@@H](O)[C@@H](O)[C@@H]3[C@@H]4C(=O)N([C@@H](C)c5ccccc5)C(=O)[C@H]4CC[C@@H]23)[C@H](OC(C)=O)[C@H](OC(C)=O)[C@@H]1OC(C)=O 16.3% [at 11.4 µM]
Cc1ccccc1-c1nc(NCc2cccnc2)c2ccccc2n1 9.82% [at 2.29 µM]
COc1cccc(-c2ccc3ncnc(N4CCOCC4)c3c2)c1 -6.77% [at 2.29 µM]
CC1(C)OCC([C@H](O)C2=CCCCC2=O)CO1 2.86% [at 11.4 µM]
CC(C)[C@@H](OCc1ccccc1)[C@H](C)/C=N\OC[C@@H](O)[C@@H]1O[C@@H]2OC(C)(C)O[C@@H]2[C@H]1O -22.1% [at 11.4 µM]
Cc1noc(C)c1-c1ccc2ncnc(NC3CCNCC3)c2c1 14.5% [at 2.29 µM]
O[C@@H](c1cc([C@@]23C[C@H]4CC[C@@H]2C[C@H](C4)C3)nc2c(Cl)cc(Cl)cc12)[C@@H]1CCCCN1 -4.65% [at 11.4 µM]
c1ccc2c(NC3CC3)nc(-c3ccoc3)nc2c1 -17.7% [at 2.29 µM]
CNc1nc(-c2ccoc2)nc2ccccc12 13% [at 2.29 µM]
COc1ccc(CNc2ccnc(-c3ccccc3OC)n2)c(OC)c1 14.7% [at 2.29 µM]
Cc1cc2c(nc1C)CCCN2CC(O)CN1CCCc2nc(C)c(C)cc21 -10.8% [at 11.4 µM]
CN(C)c1ccc(-c2ccc3ncnc(NCc4ccccc4)c3c2)cc1 -24.6% [at 2.29 µM]
FC(F)(F)c1ccccc1-c1cc(NCc2cccnc2)ncn1 16.9% [at 2.29 µM]
O=C(O)[C@@H](O)[C@@H](O)[C@H](O)[C@H](O)CO 0.915% [at 11.4 µM]
CN(Cc1ccco1)c1ccnc(-c2ccccc2C(F)(F)F)n1 -4.94% [at 2.29 µM]

AC50, active:
COc1cccc(C2C(C(=O)c3cc4ccccc4o3)=C(O)C(=O)N2c2cc(C)on2)c1OC (centres undefined) 14.1 µM
COc1ccc2c(c1)Cc1sc(NC(=O)c3ccco3)nc1-2 10 µM
CC(C)(C)c1cc(/C=C(\C#N)C(N)=S)cc(C(C)(C)C)c1O 0.1 µM
CCCC/C=C/C(NC(=O)c1ccco1)c1ccccc1 (centres undefined) 15.8 µM
O=S1(=O)CCN(c2ccccc2CC(c2c[nH]c3ccccc23)c2c[nH]c3ccccc23)CC1 3.16 µM
O=C(c1cnccn1)N1CCC2(CCCN(Cc3nccs3)C2)CC1 15.8 µM
Cc1ccc(C)c(N2CCN(C(=O)c3ccc4nc(-c5ccco5)c(-c5ccco5)nc4c3)CC2)c1 7.08 µM
COc1ccccc1Cn1nnc2c(=O)[nH]c(C3CCN(C(=O)c4ccc(C)cc4)CC3)nc21 5.62 µM
Cn1c2c(c(=O)n(C)c1=O)[C@@H]1c3c(ccc4ccccc34)OC[C@@H]1CO2 12.6 µM
COc1cccc(/C=N/NC(=O)c2c(-c3ccccc3)noc2C)c1 3.55 µM
Cc1ccc(C(=O)C(OC(=O)COc2ccccc2C)c2ccccc2)cc1 (centres undefined) 15.8 µM
COCCCNC(=O)CN(c1ccc(OC)cc1)S(=O)(=O)c1ccc(NC(C)=O)cc1 11.2 µM
Cc1ccc2nc(-c3cccnc3)oc2c1 25.1 µM
S=C(S)N1CCCC1 2 µM
COc1cc2c(cc1OC)-c1cc(=Nc3c(C)cc(C)cc3C)n(C)c(=O)n1CC2 1.26 µM
CC1(C)SC(=S)N(Cc2ccc3c(c2)OCO3)C1N(O)C(=O)NC1CCCCC1 (centres undefined) 3.55 µM
Cc1nn(Cc2c(F)c(F)c(F)c(F)c2F)c(C)c1NC(=O)c1cccc(COc2ccccc2Cl)c1 8.91 µM
CC(Oc1ccccc1)c1ccnn1S(=O)(=O)c1ccccc1 (centres undefined) 4.47 µM
COC(=O)[C@@]1(Cc2ccccc2)[C@H]2c3cc(C(=O)N4CCCC4)n(CC4CC4)c3C[C@H]2CN1C(=O)c1ccccc1 1 µM
CCNc1ncc2nc(CCc3ccccc3)c(=O)n(-c3ccccc3)c2n1 12.6 µM
CCOc1ccc(OCC)c(-c2c(=O)n(OCc3ccc(C(C)(C)C)cc3)c3ccccc3[n+]2[O-])c1 6.31 µM
CC(C)c1cccc2nc3c(c(C(C)(C)C)c12)Cn1c-3cccc1=O 10 µM
COC(=O)[C@H](C)[C@H]1C[C@]1(C)[C@H](NC(=O)OCc1ccccc1)c1ccccc1 2 µM
O=c1c(-c2cccs2)nc2cnc(N3CCNCC3)nc2n1Cc1cccs1 12.6 µM
CCSc1nc2c(c(=O)[nH]1)C(c1ccncc1)C(C(=O)OC(C)C)=C(C)N2 (centres undefined) 2.82 µM
CCCCCC(=O)Nc1cccc(-c2nc3ncccc3o2)c1 17.8 µM
Cc1ccc(Cc2c(C)nc3nc(SCC(=O)NCc4ccco4)nn3c2C)cc1 10 µM
Cc1cc(O)c(C(C)C)cc1C1(c2cc(C(C)C)c(O)cc2C)OC(=O)c2ccccc21 0.316 µM
O=C(N/N=C\c1ccc(Sc2ccccn2)o1)c1cccc(Br)c1 2.24 µM
COc1ccc(NC(=O)c2ccc(COc3ccccc3)o2)cc1 0.251 µM
COC(=O)c1sccc1NC(=O)c1cc(-c2ccc(C)cc2)nc2ccccc12 3.98 µM

AC50, inactive:
N=C(N)SCCc1cnc[nH]1
O=c1[nH]n(-c2cccc(Cl)c2)c2ncccc12
CCCCCCC(C)n1cc(C(C)=O)c(=O)[nH]c1=O (centres undefined)
Cc1ccc(CS(=O)(=O)CCC(=O)NCc2ccccn2)cc1
CN(C)c1ccc(N=C/C=C2\N(C)c3ccccc3C2(C)C)cc1
C[N+](C)(C)CCCCCC[N+](C)(C)C
CN1CCN(CCCN2c3ccccc3Sc3ccc(S(=O)(=O)N(C)C)cc32)CC1
NC1=NC2(CCCCCC2)n2c(nc3ccccc32)N1
Cn1c(-c2ccc3c(c2)OCO3)cc(=O)c2ccccc21
CCOc1cc(/C=N/NC(=O)CN2CCCCC2)ccc1OCc1ccccc1
Cc1n[nH]c(=O)nc1NCc1ccccc1Cl
COCCn1c(=O)c(-c2ccc(Cl)cc2)nc2cnc(N(C)C)nc21
CC(=O)c1c(C)nc(-c2ccccc2)n1O
O=C(Nc1ccccc1)N1CCCC2(CCN(C(=O)c3csnn3)CC2)C1
COc1cc(OC)c2cc(-c3ccncc3)cnc2c1
Cc1cc(C)nc(NC(=O)CCCC(=O)O)c1
Cc1cc2[nH]c(=O)c3ccccc3n2n1
COc1cc(/C=C2/C(=N)N3OC(C)=CC3=NC2=O)ccc1OCCOc1ccc(C)cc1
COc1nc(OCCNC(C)=O)nc(N(C)C)n1
CC[C@H](C)[C@@H]1O[C@]2(CC[C@@H]1C)C[C@H]1C[C@H](CC=C(C)[C@@H](O[C@@H]3C[C@H](OC)[C@H](O[C@@H]4C[C@H](OC)[C@H](O)[C@H](C)O4)[C@H](C)O3)[C@@H](C)C=CC=C3CO[C@@H]4[C@@H](O)C(C)=C[C@@H](C(=O)O1)[C@]34O)O2
COc1cc(OC)nc(NC(C)=O)n1
CCCCNC(=O)C(=O)c1ccccc1NC(C)=O
CN1CCN(C2CC(=O)N(Cc3ccc(N4CCCC4=O)cc3)C2=O)CC1 (centres undefined)
Cn1cccc1C(=O)N1CCC2(CCN(C(=O)Nc3cccc(F)c3)CC2)CC1
O=C(O)c1cc(=O)cc(C(=O)O)[nH]1
COc1ccc(C2N(c3ccccn3)C(=O)C3CCCN32)c(OC)c1 (centres undefined)
CCc1nnc2sc(-c3ccc(NC(=O)c4ccco4)cc3)nn12
O=c1onc2n1-c1cc(Br)ccc1OC2
CCN(CC)CCNC(=O)c1cc(Cl)c(N)cc1OC
NC[C@@H]1O[C@H](C23CC4CC(CC(C4)C2)C3)Cc2c1ccc(O)c2O
Cc1ccc(-c2ccc(/C=N\NC(=O)c3cc4c(ccc5ccccc54)o3)o2)cc1[N+](=O)[O-]
O=C(Nc1ccccc1)N1CCC2(CC1)CCN(S(=O)(=O)c1ccccc1)CC2
O=c1c(O)c(-c2ccc(O)c(O)c2)oc2cc(O)cc(O)c12
C=C1C(=O)O[C@@H]2[C@@H]1CC/C(C)=C\CC[C@@]1(C)O[C@H]21
Cc1c(Cl)cnc(NC(=O)COC(=O)CCS(=O)(=O)c2ccccc2)c1Cl
O=C(NNS(=O)(=O)c1ccc(Cl)cc1)C1CCN(Cc2ccccc2)CC1
CCCCc1ccc2nc(NC(=O)OC)[nH]c2c1
